GPR151 activ = human GPR151 activation; hit rate 1% among 650,000; Q8TDV0; activation, % at 11.2 µM; AID 1508602; PathHunter beta-arrestin GPR151 cells, luminescence; in the data active = activation above about 4.9%;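 also: 0% = median of compound wells and 100% = cells with positive control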
FBW7 activator = human FBW7 E3 ligase activation, primary screen; AlphaScreen FBW7–phospho-cyclin E peptide binding, activator screen; hit rate 0.13% among 650,000; Q969H0; AID 1259310; normalized activity (activation), % at 26.1 µM; in the data active = normalized activity above about 1.9%;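 also: purified mutant Fbw7 with reduced substrate affinity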
Target sequence (Q969H0 whole entry, looked up): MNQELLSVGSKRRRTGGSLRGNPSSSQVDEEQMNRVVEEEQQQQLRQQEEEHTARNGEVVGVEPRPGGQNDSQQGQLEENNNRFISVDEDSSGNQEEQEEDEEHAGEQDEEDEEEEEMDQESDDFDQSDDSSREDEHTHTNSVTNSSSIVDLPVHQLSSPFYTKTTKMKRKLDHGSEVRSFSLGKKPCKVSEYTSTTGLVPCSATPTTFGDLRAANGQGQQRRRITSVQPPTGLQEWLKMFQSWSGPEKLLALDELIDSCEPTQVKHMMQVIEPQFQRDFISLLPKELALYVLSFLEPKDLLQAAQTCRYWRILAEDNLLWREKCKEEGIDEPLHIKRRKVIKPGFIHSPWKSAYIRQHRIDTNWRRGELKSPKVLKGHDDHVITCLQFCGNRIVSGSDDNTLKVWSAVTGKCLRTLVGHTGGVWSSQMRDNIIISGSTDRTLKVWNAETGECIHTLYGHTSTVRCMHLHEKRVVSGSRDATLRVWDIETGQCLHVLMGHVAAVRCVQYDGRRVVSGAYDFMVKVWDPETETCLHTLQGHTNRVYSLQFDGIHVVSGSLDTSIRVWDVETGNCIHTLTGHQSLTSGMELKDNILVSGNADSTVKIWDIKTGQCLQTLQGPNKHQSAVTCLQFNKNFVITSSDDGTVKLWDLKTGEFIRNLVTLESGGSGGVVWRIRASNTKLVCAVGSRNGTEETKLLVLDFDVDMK
MITF inh = blocks human microphthalmia-associated transcription factor | O75030 | AlphaScreen MITF homodimerization, bead proximity signal | inhibition, % at 2.6 µM | hit rate 0.91% among 650,000 | AID 1259374; in the data active = inhibition above about 50%;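 also: 0% = vehicle wells with protein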
TEAD-YAP inh = TEAD-YAP interaction inhibition; hit rate 1.4% among 640,000; AID 1259422; inhibition, % at 9.12 µM; HEK-TIYL cells, TEAD-Gal4/YAP UAS-luciferase luminescence; in the data active = inhibition above about 32%;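 also: 0% = median of test compound wells and 100% = reference inhibitor wells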
MITF inh conf = confirmation of human MITF inhibitors | AlphaScreen MITF homodimerization, biotin/His-MITF beads | hit rate 16% among 4,700 | inhibition, % at 2.6 µM | shares compounds with MITF inh | AID 1259372;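 active = inhibition above a cutoff derived from the DMSO control wells, cut at about 28% in these data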;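 also: 0% = MITF dimer wells with DMSO only; inhibitors lower the bead chemiluminescence by keeping MITF from dimerizing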
AlphaScreen intf2 = AlphaScreen optical interference, counter-screen | shares compounds with MITF inh | LysRS AlphaScreen counterscreen, signal interference, triplicate | inhibition, % at 2.6 µM | hit rate 7.6% among 4,700 | AID 1259376;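 active = inhibition above a cutoff derived from the DMSO control wells, cut at about 30% in these data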
* hit, by the source's call; . = not tested or not shown. Hits are enriched below; roughly 3.5% of the tested compounds scored in any of these assays.

SMILES | GPR151 activ | FBW7 activator | MITF inh | TEAD-YAP inh | MITF inh conf | AlphaScreen intf2
Cc1nc(N2CCOCC2)nc(N2CCC(C)CC2)c1[N+](=O)[O-] | 3 | 0 | 6 | -1 | . | .
CC[n+]1cccc2ccc3cccnc3c21 | 0 | 0 | 9 | 29 | . | .
CN1CCN(C2CCN(S(=O)(=O)c3ccccc3)CC2)CC1 | 0 | 0 | 59* | 6 | 6 | 14
Cc1ncc(CO)c(/C=N/NC(=S)Nc2ccc(F)cc2)c1O | -2 | -1 | 85* | -2 | 15 | 23
COC(CNc1cc(-c2ccccn2)nc(-c2ccccn2)n1)OC | 0 | -1 | 114* | 22 | 116* | 100*
COc1ccccc1OCC#CCNC1CCCC1 | -2 | 0 | 55* | -1 | 3 | 9
CCOc1cc(/C=C(/C#N)C(=O)NCc2ccccc2)ccc1OC | 0 | 0 | 4 | 4 | . | .
CCOC(=O)c1ccc(-c2ccc(/C=C3\C(=O)N(c4ccc(S(N)(=O)=O)cc4)N=C3C)o2)cc1 | 0 | 0 | 14 | -37 | . | .
Cc1ccc(C)c(NC(=O)Nc2nnc(N3C(C)CCCC3C)s2)c1 (stereo unspecified) | -2 | 0 | 0 | 2 | . | .
CN1C2CCC1/C(=C\c1ccsc1)C(=O)/C2=C\c1ccsc1 | 1 | 0 | 6 | 9 | . | .
Cc1cccc(C)c1NC(=O)CNCCCN1CCOCC1 | -2 | 0 | 88* | 2 | -12 | -5
CS(=O)(=O)N(CC(=O)N1CCC(C(N)=O)CC1)c1cc(Cl)c(Cl)cc1Cl | 0 | 0 | 5 | 10 | . | .
COc1ccc(-c2nc(NCCN3CCOCC3)c3ncn(C4CCCCC4)c3n2)cn1 | -1 | 0 | 7 | 11 | . | .
CCc1ccc(CN2CCN(Cc3ccc4ccccc4c3)CC2)cc1 | -1 | 0 | 64* | -2 | 0 | 1
CC1CCN(C(C)C(=O)NCc2ccco2)CC1 (stereo unspecified) | 1 | 0 | 80* | -5 | 18 | 23
CC(=C/C(=O)O)/C=C/c1ccco1 | 1 | 0 | 68* | -2 | -25 | -26
CCOC(=O)N1CCN(C(=O)C2CCN(Cc3cccc4ccccc34)CC2)CC1 | 0 | 0 | 51* | -4 | 11 | 18
Cc1scc(CN2CCN(Cc3ccccc3)CC2)c1C | 0 | 0 | 9 | 2 | . | .
CC(C)/C(=N\Nc1cn[nH]c(=O)c1Cl)c1ccccc1 | 2 | 0 | 7 | -4 | . | .
c1ccc(-c2cc(N3CCC4(CC3)OCCO4)nc(-c3ccccn3)n2)nc1 | 1 | -1 | 114* | 68* | 116* | 100*
CN(Cc1ccc(OCC(O)CN2CCc3ccccc3C2)cc1)Cc1cccnc1 (stereo unspecified) | 0 | 0 | -12 | 1 | . | .
Cc1cc(Cl)cc(Cl)c1OCCCCNCCN1CCOCC1 | 0 | 0 | 62* | 3 | 6 | 1
COc1ccc(C2C=C(c3ccc(Cl)cc3)Nc3nnnn32)cc1OC (stereo unspecified) | -1 | 0 | 9 | 1 | . | .
C=CCc1ccccc1OCCNCCOC | -2 | 0 | 52* | 2 | 7 | 7

Screening data: PubChem BioAssay, The Scripps Research Institute Molecular Screening Center
